Data taken from PubChem BioAssay (NCI).
Compounds without any hit were thinned out: in the full panel of roughly 79,000, 15% have a hit. Active and inactive are the calls of the source. No stated cut-off is given here; in the data, active means growth inhibition above about 70%; inactive means the rest.

Experiments:
[1] = NCI Yeast Anticancer Drug Screen. Data for the rad52 strain (AID 147);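 further: 0% = growth of vehicle-treated control cultures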; settings: S. cerevisiae rad52 mutant growth inhibition, hits give high values
In short: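 Here a repair-compromised yeast strain receives each compound; its growth is then quantified and normalised to vehicle-only controls.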

[2] = NCI Yeast Anticancer Drug Screen. Data for the wt1 strain (AID 149);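 further: 0% = growth of vehicle-treated wt1 cultures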; settings: S. cerevisiae wt1 strain (SPY 50644) growth inhibition, hits give high values
In short: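 Using yeast strain wt1, compound-induced growth inhibition was determined against vehicle-treated cultures.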

[3] = NCI Yeast Anticancer Drug Screen. Data for the rad50EPP+ strain (AID 151);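 further: 0% = growth of vehicle-treated control cultures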; settings: S. cerevisiae rad50 mutant strain, hits give high values
In short: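 Read-out is yeast growth inhibition relative to vehicle; cells used were the rad50EPP+ strain.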

[4] = NCI Yeast Anticancer Drug Screen. Data for the mgt1 strain (AID 153); settings: S. cerevisiae mgt1 mutant growth inhibition, hits give high values
In short: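 Measured: inhibition of mgt1 yeast growth by compound, normalized to vehicle-treated cultures.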

[5] = NCI Yeast Anticancer Drug Screen. Data for the rad50 strain (AID 155);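 further: 0% = growth of vehicle-only cultures of the same strain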; settings: S. cerevisiae rad50 strain growth inhibition, hits give high values
In short: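 Relative growth inhibition (compound vs vehicle) was measured in yeast with a defined repair-gene alteration.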

[6] = NCI Yeast Anticancer Drug Screen. Data for the mec2-1 strain (AID 157); settings: S. cerevisiae mec2-1 strain, hits give high values
In short: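 Using mec2-1 yeast: add compound, measure growth, express inhibition versus vehicle-treated cultures.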

[7] = NCI Yeast Anticancer Drug Screen. Data for the rad14 strain (AID 159);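 further: 0% = growth of vehicle-treated control cultures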; settings: S. cerevisiae rad14 strain growth inhibition, hits give high values
In short: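 Screen for anticancer potential: a yeast strain altered in DNA damage repair is grown with compound, and reduced growth is quantified against vehicle controls.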

[8] = NCI Yeast Anticancer Drug Screen. Data for the sgs1 mgt1 strain (AID 161);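 further: 0% = growth of cultures given vehicle only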; settings: S. cerevisiae sgs1 mgt1 strain, hits give high values
In short: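 This yeast growth screen uses a strain with defined DNA-repair lesions; compound-treated growth is compared with vehicle-treated growth.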

[9] = NCI Yeast Anticancer Drug Screen. Data for the CLN2oe strain (AID 163);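 further: 0% = growth of vehicle-only control cultures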; settings: S. cerevisiae CLN2oe strain, hits give high values
In short: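 Whole-cell yeast growth assay. A strain engineered for altered cell-cycle control received compound, and inhibition relative to vehicle-treated cultures was recorded.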

[10] = NCI Yeast Anticancer Drug Screen. Data for the cln2 rad14 strain (AID 165);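 further: 0% = growth equal to vehicle treated cultures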; settings: S. cerevisiae cln2 rad14 strain, hits give high values
In short: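 Yeast strain cln2 rad14, bearing defects in cell cycle control and DNA repair, serves as the test system; values reflect growth inhibition compared with vehicle.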

[11] = NCI Yeast Anticancer Drug Screen. Data for the bub3 strain (AID 167); settings: S. cerevisiae bub3 mutant strain, hits give high values
In short: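 Screening used yeast with an engineered genetic alteration affecting cell cycle control. Compound-exposed cultures were compared with vehicle cultures, and reduced growth was taken as inhibition.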

[12] = NCI Yeast Anticancer Drug Screen. Data for the wt2 strain (AID 169);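 further: 0% = growth of vehicle-treated yeast cultures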; settings: S. cerevisiae wt2 strain growth inhibition, hits give high values
In short: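 Treated yeast vs. vehicle-treated yeast: growth inhibition determined.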

[13] = NCI Yeast Anticancer Drug Screen. Data for the mlh1 strain (AID 171);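 further: 0% = growth of vehicle-treated control cultures of the same strain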; settings: S. cerevisiae mlh1 strain growth inhibition, hits give high values
In short: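 A yeast strain with a defined genetic lesion serves as the test organism. Cultures receive compound or vehicle, and growth is measured.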

[14] = NCI Yeast Anticancer Drug Screen. Data for the sgs1 strain (AID 173);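 further: 0% = growth of vehicle-only control cultures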; settings: S. cerevisiae sgs1 mutant, hits give high values
In short: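 A genetically defined yeast mutant is incubated with the test compound, and its growth is compared to that of the same strain given vehicle.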

[15] = NCI Yeast Anticancer Drug Screen. Data for the mlh1 rad18 strain (AID 175); settings: S. cerevisiae mlh1 rad18 strain growth inhibition, hits give high values
In short: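 Steps: expose repair-defective yeast to compound; measure growth; express inhibition against vehicle-treated controls.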

[16] = NCI Yeast Anticancer Drug Screen. Data for the rad18 strain (AID 177); settings: S. cerevisiae rad18 mutant growth inhibition, hits give high values
In short: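 Measured value is growth inhibition of a yeast strain bearing a DNA repair alteration, referenced to vehicle-treated cells.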

[17] = at 5.0 µM (retest, dose inferred, filed as 0.5)
[18] = at 50.0 µM (retest, dose inferred, filed as 5.0)

Measured: growth inhibition

c1ccc2c(OCC3CO3)cccc2c1 (stereo unspecified)
inactive: [1]; at 1.2 µM 3% | [1]; at 3.7 µM 12% | [1]; at 11.0 µM 45% | [2]; at 1.2 µM -2% | [2]; at 3.7 µM 0% | [2]; at 11.0 µM 0% | [2]; at 33.0 µM 4% | [2]; at 100.0 µM 18% | [3]; at 1.2 µM 9% | [3]; at 3.7 µM 30% | [4]; at 1.2 µM -1% | [4]; at 3.7 µM -1% | [4]; at 11.0 µM 0% | [4]; at 33.0 µM 4% | [4]; at 100.0 µM 32% | [5]; at 1.2 µM 0% | [5]; at 3.7 µM 12% | [5]; [17] 36% | [5]; at 11.0 µM 66% | [6]; at 1.2 µM 1% | [6]; at 3.7 µM 4% | [6]; [17] 6% | [6]; at 11.0 µM 10% | [6]; at 33.0 µM 32% | [6]; at 50.0 µM 49.3% | [7]; at 1.2 µM -1% | [7]; at 3.7 µM -3% | [7]; at 11.0 µM 1% | [7]; at 33.0 µM 17% | [8]; [17] 50% | [9]; at 1.2 µM -4% | [9]; at 3.7 µM -3% | [9]; at 11.0 µM -2% | [9]; at 33.0 µM 2% | [9]; at 100.0 µM 4% | [10]; [17] 3% | [10]; at 50.0 µM 63.8% | [11]; at 1.2 µM -3% | [11]; at 3.7 µM -5% | [11]; [17] -12% | [11]; at 11.0 µM -11% | [11]; at 33.0 µM -12% | [11]; [18] -8% | [11]; at 50.0 µM 13.2% | [11]; at 100.0 µM 21% | [12]; at 1.2 µM -2% | [12]; at 3.7 µM 7% | [12]; at 11.0 µM 0% | [12]; at 33.0 µM 5% | [12]; at 100.0 µM 25% | [13]; at 1.2 µM 0% | [13]; at 3.7 µM 1% | [13]; at 11.0 µM 5% | [13]; at 33.0 µM 10% | [13]; at 100.0 µM 40% | [14]; at 1.2 µM 15% | [14]; at 3.7 µM 41% | [15]; [17] 14% | [16]; at 1.2 µM 18% | [16]; at 3.7 µM 55%
active: [1]; at 33.0 µM 86% | [1]; at 100.0 µM 94% | [3]; at 11.0 µM 73% | [3]; at 33.0 µM 93% | [3]; at 100.0 µM 96% | [5]; at 33.0 µM 89% | [5]; [18] 94% | [5]; at 50.0 µM 92.8% | [5]; at 100.0 µM 95% | [6]; [18] 75% | [6]; at 100.0 µM 91% | [7]; at 100.0 µM 89% | [8]; [18] 83% | [8]; at 50.0 µM 84.5% | [10]; [18] 71% | [14]; at 11.0 µM 72% | [14]; at 33.0 µM 88% | [14]; at 100.0 µM 93% | [15]; [18] 86% | [15]; at 50.0 µM 82.1% | [16]; at 11.0 µM 86% | [16]; at 33.0 µM 95% | [16]; at 100.0 µM 98%

Cc1cc(NCCCCCCCCNc2cc(C)nc3cc(N)ccc23)c2ccc(N)cc2n1
active: [1]; at 11.0 µM 75% | [1]; at 33.0 µM 98% | [1]; at 100.0 µM 95% | [2]; at 11.0 µM 92% | [2]; at 33.0 µM 98% | [2]; at 100.0 µM 96% | [3]; at 33.0 µM 95% | [3]; at 100.0 µM 95% | [4]; at 11.0 µM 80% | [4]; at 33.0 µM 98% | [4]; at 100.0 µM 95% | [5]; at 11.0 µM 92% | [5]; at 33.0 µM 97% | [5]; [18] 98% | [5]; at 50.0 µM 90.2% | [5]; at 100.0 µM 96% | [6]; at 11.0 µM 91% | [6]; at 33.0 µM 98% | [6]; [18] 98% | [6]; at 50.0 µM 91.4% | [6]; at 100.0 µM 96% | [7]; at 11.0 µM 87% | [7]; at 33.0 µM 97% | [7]; at 100.0 µM 96% | [8]; [18] 99% | [8]; at 50.0 µM 92.1% | [9]; at 33.0 µM 97% | [9]; at 100.0 µM 94% | [10]; [18] 98% | [10]; at 50.0 µM 88% | [11]; at 11.0 µM 90% | [11]; at 33.0 µM 97% | [11]; [18] 99% | [11]; at 50.0 µM 91.5% | [11]; at 100.0 µM 93% | [12]; at 33.0 µM 97% | [12]; at 100.0 µM 95% | [13]; at 11.0 µM 92% | [13]; at 33.0 µM 97% | [13]; at 100.0 µM 94% | [14]; at 33.0 µM 95% | [14]; at 100.0 µM 94% | [15]; [18] 98% | [15]; at 50.0 µM 89.2% | [16]; at 33.0 µM 97% | [16]; at 100.0 µM 93%
inactive: [1]; at 1.2 µM -41% | [1]; at 3.7 µM -45% | [2]; at 1.2 µM -65% | [2]; at 3.7 µM -41% | [3]; at 1.2 µM -47% | [3]; at 3.7 µM -30% | [3]; at 11.0 µM 50% | [4]; at 1.2 µM -72% | [4]; at 3.7 µM -79% | [5]; at 1.2 µM -39% | [5]; at 3.7 µM -32% | [5]; [17] 15% | [6]; at 1.2 µM -70% | [6]; at 3.7 µM -55% | [6]; [17] 12% | [7]; at 1.2 µM -40% | [7]; at 3.7 µM -35% | [8]; [17] 8% | [9]; at 1.2 µM -18% | [9]; at 3.7 µM -20% | [9]; at 11.0 µM 39% | [10]; [17] 18% | [11]; at 1.2 µM -64% | [11]; at 3.7 µM -45% | [11]; [17] 39% | [12]; at 1.2 µM -39% | [12]; at 3.7 µM -36% | [12]; at 11.0 µM 55% | [13]; at 1.2 µM -88% | [13]; at 3.7 µM -63% | [14]; at 1.2 µM -64% | [14]; at 3.7 µM -72% | [14]; at 11.0 µM 65% | [15]; [17] 7% | [16]; at 1.2 µM -45% | [16]; at 3.7 µM -65% | [16]; at 11.0 µM 66%
